# Screens (PubChem BioAssay)
# This is a sample that favours compounds with a hit; in the whole collection about 1.1% have one here.
# NCOA1 inh: SRC1 coactivator transcriptional activity inhibitors, primary screen, cell-based, luminescence; Nuclear receptor coactivator 1 (Homo sapiens), Q15788; 360,000 compounds, 0.12% hits; inhibition, % at 3.6 µM; HEK293 GAL4-SRC1 luciferase reporter;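 active = inhibition above the campaign mean plus 3 SD, with each screening campaign given its own cutoff, cut at about 60% in these data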;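 also: 0% = DMSO treated cells and 100% = gossypol at 36 µM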
# Target sequence (Q15788 whole entry, looked up, the tested form may be a part): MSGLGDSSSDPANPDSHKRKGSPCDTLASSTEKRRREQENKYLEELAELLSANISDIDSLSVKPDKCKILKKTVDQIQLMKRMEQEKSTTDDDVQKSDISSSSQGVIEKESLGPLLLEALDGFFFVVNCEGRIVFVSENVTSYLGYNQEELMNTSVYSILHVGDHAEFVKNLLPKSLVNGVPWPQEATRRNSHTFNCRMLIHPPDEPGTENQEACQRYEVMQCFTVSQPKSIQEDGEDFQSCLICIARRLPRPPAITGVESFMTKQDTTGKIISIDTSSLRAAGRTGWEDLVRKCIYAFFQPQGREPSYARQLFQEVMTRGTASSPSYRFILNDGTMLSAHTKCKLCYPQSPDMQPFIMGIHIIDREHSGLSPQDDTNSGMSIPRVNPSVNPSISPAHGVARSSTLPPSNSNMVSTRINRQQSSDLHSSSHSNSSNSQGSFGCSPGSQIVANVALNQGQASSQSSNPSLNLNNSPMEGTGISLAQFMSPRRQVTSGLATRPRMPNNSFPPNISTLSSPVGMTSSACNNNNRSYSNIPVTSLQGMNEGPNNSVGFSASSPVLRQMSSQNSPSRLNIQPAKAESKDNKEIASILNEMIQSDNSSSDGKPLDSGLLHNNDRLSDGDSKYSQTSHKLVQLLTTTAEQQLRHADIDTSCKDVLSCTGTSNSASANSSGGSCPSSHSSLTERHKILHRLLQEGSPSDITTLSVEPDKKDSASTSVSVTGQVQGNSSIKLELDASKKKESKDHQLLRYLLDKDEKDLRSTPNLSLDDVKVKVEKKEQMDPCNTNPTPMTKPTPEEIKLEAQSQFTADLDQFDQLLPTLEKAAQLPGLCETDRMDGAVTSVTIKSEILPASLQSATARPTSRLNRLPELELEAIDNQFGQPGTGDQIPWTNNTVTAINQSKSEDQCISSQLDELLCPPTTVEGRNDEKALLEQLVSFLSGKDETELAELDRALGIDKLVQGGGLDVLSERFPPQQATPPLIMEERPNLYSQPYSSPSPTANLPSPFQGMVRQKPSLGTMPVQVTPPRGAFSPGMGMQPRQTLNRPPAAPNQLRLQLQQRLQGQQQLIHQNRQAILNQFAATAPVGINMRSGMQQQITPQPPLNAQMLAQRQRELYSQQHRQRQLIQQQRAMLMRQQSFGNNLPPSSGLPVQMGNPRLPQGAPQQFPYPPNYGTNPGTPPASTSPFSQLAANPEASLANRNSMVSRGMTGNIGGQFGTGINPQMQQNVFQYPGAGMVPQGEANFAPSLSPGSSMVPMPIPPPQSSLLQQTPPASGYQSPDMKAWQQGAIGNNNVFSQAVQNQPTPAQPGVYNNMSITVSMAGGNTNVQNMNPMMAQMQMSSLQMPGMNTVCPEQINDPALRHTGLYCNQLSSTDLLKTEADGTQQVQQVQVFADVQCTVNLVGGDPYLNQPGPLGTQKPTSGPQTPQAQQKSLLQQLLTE
# SRC2 inh: inhibition of GAL4-SRC2 driven luciferase reporter, primary screen, SRC2 inhibitor project, cell-based, luminescence | inhibition, % at 9 µM | Nuclear receptor coactivator 2 (Homo sapiens), Q15596 | HEK293 GAL4-SRC2 luciferase reporter | 370,000 compounds, 0.17% hits;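 active = inhibition above the mean inhibition of all tested compounds plus 3 SD, set per campaign, cut at about 52% in these data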;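 also: 0% = DMSO treated cells and 100% = cells given Gossypol at 36 µM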
# LRH-1 inv ag: LRH-1 (NR5A2) inverse agonists, primary screen, cell-based, luminescence, HEK293T, StAR-luciferase reporter; Nuclear receptor subfamily 5 group A member 2 (Homo sapiens), O00482; LRH-1 transfected, 24 h; inhibition, % at 3.6 µM; 360,000 compounds, 0.13% hits; AID 602396, 2012;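 active = inhibition above the mean inhibition of all tested compounds plus 3 SD, cut at about 73% in these data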;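 also: 0% = DMSO wells and 100% = reporter-only cells lacking LRH-1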
# NR2F2 inh: NR2F2 transcriptional activity inhibitors, primary screen, cell-based, luciferase reporter, HEK293T, luminescence; COUP transcription factor 2 (Homo sapiens), P24468; inhibition, % at 8.6 µM; AID 686940, 2013; 370,000 compounds, 0.7% hits; HEK293T NGFI-A luciferase reporter;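 active = inhibition above a per-plate cutoff, mean inhibition of test wells between control levels plus 3 SD, cut at about 38% in these data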;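 also: cells cotransfected with COUP-TFII expression vector driving the NGFI-A reporter; 0% = median of COUP-TF2 test wells and 100% = reporter-only cells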
# GalR3 antagonist: GalR3 antagonists in HEK293 cells, primary screen, cell-based, fluorescence readout | Galanin receptor type 3 (Homo sapiens), O60755 | HEK293 GalR3-CNG cAMP membrane potential fluorescence; galR3 body fused to GalR1 C-terminus | inhibition, % at 3 µM | 360,000 compounds, 0.44% hits;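 active = inhibition above the screen-wide average plus 3 SD, cut at about 13% in these data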;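 also: forskolin and galanin both at EC90 stimulate the cells; cAMP rise reported by CNG channel membrane potential dye signal; 0% = forskolin plus galanin with DMSO and 100% = forskolin alone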
# NCOA3 inh: SRC3 coactivator transcriptional activity inhibitors, primary screen, cell-based, luminescence; 360,000 compounds, 0.17% hits; HEK293 GAL4-SRC3 luciferase reporter; Nuclear receptor coactivator 3 (Homo sapiens), Q9Y6Q9; inhibition, % at 3.6 µM;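 active = inhibition above a per-campaign cutoff, the mean of all compounds plus 3 SD, cut at about 60% in these data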;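 also: 0% = DMSO-treated cells and 100% = gossypol-treated cells at 36 µM; higher means less SRC3-driven luciferase light from the GAL4 reporter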
# VP16 Luc counter: Gal4-VP16 luciferase reporter inhibitors, counter-screen for COUP-TFII antagonist project, cell-based, luminescence, HEK293; shares compounds with NR2F2 inh; inhibition, % at 8.5 µM; 2,500 compounds, 25% hits; AID 687007, 2013; in the data active = inhibition above about 13%
# COUP-TFII conf: NR2F2 transcriptional activity inhibitors, confirmation, cell-based, luciferase reporter, HEK293, triplicate; inhibition, % at 8.5 µM; shares compounds with NR2F2 inh; 2,500 compounds, 45% hits; HEK293 NGFI-A luciferase reporter, luminescence;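 active = mean inhibition over three repeats above a set limit taken from the earlier primary screen, cut at about 38% in these data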;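 also: 100% = cells given the luciferase reporter alone without the COUP-TF2 vector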
# Active calls of the source: *; . = no result given.
SMILES,NCOA1 inh,SRC2 inh,LRH-1 inv ag,NR2F2 inh,GalR3 antagonist,NCOA3 inh,VP16 Luc counter,COUP-TFII conf
COCCCN1C(=O)[C@H](CC(=O)N2CCCCC2)[C@]2(C(=O)OC)CCCCC=C12,.,-8,.,-17,.,.,.,.
O=C(NCCN1CCC(Cc2ccccc2)CC1)C1CCCN(S(=O)(=O)c2ccc([N+](=O)[O-])cc2)C1 (stereo unspecified),.,24,.,25,.,.,.,.
COC(=O)c1ccc(NC(=O)c2sc3nc(-c4ccccc4)cn3c2C)cc1,0,-15,-20,-12,-4,13,.,.
CCc1nc(C)cn1S(=O)(=O)c1cc(C)c(OC)cc1C,-17,-11,-31,-9,0,-2,.,.
COc1cc(/C=N/NC(=O)CN(CCc2ccccc2)S(=O)(=O)c2ccc(NC(C)=O)cc2)cc(OC)c1OC,8,-13,-11,8,4,14,.,.
Cc1ccc(Cl)cc1N1CCN(C(=O)CCS(=O)(=O)c2ccc3c(c2)NC(=O)CO3)CC1,10,42,4,54*,-4,14,-3,24
FC(F)(F)c1nc(N2CCCC2)ncc1-c1nnnn1-c1ccc(Cl)cc1,5,21,12,38*,-3,18,4,33
Cc1ccc(/C=C2/SC(=S)N(CCCC(=O)Nc3ccc(O)cc3)C2=O)cc1,42,85*,41,70*,-6,36,-78,-13
CCNC(=O)N(C)[C@H]1C[C@H]2c3[nH]c4cccc(-c5ccc6c(c5)OCO6)c4c3CCN2C[C@H]1[C@H](C)O,.,0,.,1,.,.,.,.
Cc1cc(NC(=O)COC(=O)CNS(=O)(=O)c2c(F)cc(F)cc2Br)no1,12,-13,-15,85*,-1,-1,-1,-12
CCN(c1ccccc1)S(=O)(=O)c1cc(C(=O)Nc2ccc(F)c(F)c2)ccc1F,14,3,34,44*,-7,12,-9,28
Cc1ccc2nc(NC(=O)c3ccccn3)sc2c1,-6,28,-7,58*,-7,12,10,28
c1ccc(C(Cc2nc(-c3ccncc3)no2)c2ccccc2)cc1,-31,23,40,56*,10,23,4,41*
O=C1[C@@H](CCc2ccccc2)[C@@H]2c3ccccc3C=NN2[C@@H]2c3ccccc3C=NN12,.,-17,.,-3,.,.,.,.
O=C(Nc1ccncc1)Nc1ccc(Cl)cc1,-16,-5,-7,-13,-4,10,.,.
COc1ccc(N=Nc2cc(C)ccc2O)cc1,-151,-67,-140,-53,-4,-66,.,.
O=C(CSc1nc2ccccc2nc1N1CCCCC1)N1CCN(S(=O)(=O)c2cc(Cl)ccc2Cl)CC1,.,-24,.,5,.,.,.,.
COc1ccc2[nH]c3c(NCCC4=CCCCC4)ncnc3c2c1,-51,-33,-79,54*,-7,-46,-137,21
Cc1ccc(Cl)cc1S(=O)(=O)N1CCC(C(=O)NC2CCN(Cc3ccccc3)CC2)CC1,13,16,9,38*,-12,16,5,44*
CC(=O)Nc1ccc(NC2=C/C(=N/S(=O)(=O)c3cccs3)c3ccccc3C2=O)cc1,-4,43,26,50*,-6,80*,17*,23
COc1ccc(OC)c(CC(=O)Nc2ccc3c(c2)c(=O)n(C)n3Cc2cccc(C(F)(F)F)c2)c1,2,58*,-7,83*,-6,2,-9,5
COC(=O)C12C=C3CC(C)=C3C(=O)N1Cc1[nH]c3ccccc3c1C2 (stereo unspecified),.,-11,.,-8,.,.,.,.
O=C(NCc1cccnc1)/C(=C\c1ccc(-c2ccc(Br)cc2)o1)S(=O)(=O)c1ccccc1,49,52,61,56*,0,84*,44*,48*
O=C1C(Cl)=C(NCCc2ccccc2)C(=O)c2ccccc21,-28,-45,-1,0,5,-67,.,.
N/C(=N\OC(=O)c1ccccc1)c1ccccn1,-99,-17,-88,-9,-1,-67,.,.
SMILES,NCOA1 inh,SRC2 inh,LRH-1 inv ag,NR2F2 inh,GalR3 antagonist,NCOA3 inh,VP16 Luc counter,COUP-TFII conf
S=C(Nc1cc(Cl)cc(Cl)c1)NC(c1ccccc1)c1ccccc1,.,.,.,57*,.,.,4,34
Cc1cc2nc(C)n(CCCNC(=O)Nc3cccc4ccccc34)c2cc1C,-6,10,11,38*,-5,15,-2,19
Cc1nc2cc(NC(=O)c3ccc(S(=O)(=O)N(C)c4ccccc4)cc3)ccc2o1,-19,16,-7,49*,10,2,-85,26
COC(=O)[C@H](C(C)C)N1Cc2nnn(Cc3ccc(C)cc3)c2-c2ccccc2S1(=O)=O,.,-1,.,-13,.,.,.,.
COc1cc(C=NN=c2sc3ccccc3n2C)ccc1OCCO,.,-58,.,-37,-7,.,.,.
CC(=O)Nc1cccc(-c2csc(Nc3cc(C)ccn3)n2)c1,-62,-28,-127,-35,-4,-70,.,.
Cc1cccc(-n2ncc3c(N(C)C4CCCCC4)ncnc32)c1,81*,62*,77*,87*,1,81*,49*,92*
CCCCCc1ccc(OCCCC[n+]2cccc(C)c2)c(CCCCC)c1,15,4,58,57*,-5,51,8,28
COc1cc(/C=C2/CC/C(=C/c3ccc(O)c(OC)c3)C2=O)ccc1O,-7,6,-13,-19,1,-5,.,.
CCOc1ccc(CNC(=O)c2ccc3nc(N4CCOCC4)sc3c2)cc1,-38,-17,-11,-1,4,-13,.,.
COc1cccc(CCN2CCC(CNS(=O)(=O)c3cc(-c4cc(C)no4)ccc3OC)CC2)c1,-8,14,6,37*,-4,27,-11,8
Cc1ccc(-n2c(-c3ccccc3)c[n+]3c2CCc2ccccc2-3)c(C)c1,38,12,68,64*,-7,71*,17*,57*
c1ccc(Nc2nc(NCc3ccco3)c3ccccc3n2)cc1,-51,30,-53,53*,4,-2,-14,26
